# Sampled rows, rich in hits. Any-hit rate of the full collection: about 7.3%.
# HCV inhibitor – HCV inhibition. Huh7.5.1 HCVcc-Cre infection, luciferase reporter, 44 h. Potency, µM (doses to about 41.8 µM), hits mostly inhibitors. hit rate 3.4% among 340,000; active = well fitted inhibition curve with a large enough effect; inconclusive = small, poorly fitted or top-dose-only effect, or another doubt; inactive = no such curve, though single readings can be large or run the other way
#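 HCVcc-Cre virus at an moi near 0.5 was added right after compound to cells cultured 4 h from seeding (1,000 cells/well). Luciferase activity was determined 44 h later, 15 min after substrate addition at RT.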
# FMDV inh – foot and mouth disease virus antiviral activity. FMDV antiviral cell-based qHTS. Potency, µM (top dose mostly 57.9 µM), most hits filed as inhibitors. hit rate 1.2% among 410,000. AID 1159524; calls by dose curve; tested in HEK293T cells; also: read-out not given here; nearly all actives have a fitted effect of over 45% in size
# HCMV inh – blocks human cytomegalovirus replication | HFF cells, HCMV-luciferase reporter, 72 h; stronger effect = lower value | activity change, negative = inhibition, % at 57.5 µM | hit rate 4.5% among 410,000; in the data active = activity change below about -60%; inconclusive = no clear call, values can overlap the other calls; inactive = above about -39%
#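 HFF cells seeded 16 h at 37C, treated with compounds, infected with luciferase-reporter HCMV at MOI 1 PFU/cell; luciferase read at 72 h post infection, normalized to buffer-only and Salinomycin controls.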
# VACV mCherry inh – vaccinia inhibition (mCherry reporter); Vaccinia virus mCherry reporter infection, fluorescence; Potency, µM (top dose mostly 36.5 µM), usual class: inhibitors; hit rate 0.63% among 310,000; AID 720579; calls by dose curve; tested in A549 cells; also: nearly all actives have a fitted effect of over 35% in size
# VACV Venus inh – vaccinia inhibition (Venus reporter); hit rate 0.46% among 330,000; Potency, µM (highest dose often 36.5 µM), most hits filed as inhibitors; Vaccinia virus Venus reporter expression, fluorescence; AID 720580; calls by dose curve; tested in A549 cells; also: nearly all actives have a fitted effect of over 30% in size
# A number is an active result; – = inactive; ? = inconclusive; · = no result given; + = active, no number; [ ] = dose if it differs, or a comment.
SMILES,HCV inhibitor,FMDV inh,HCMV inh,VACV mCherry inh,VACV Venus inh
COc1cc2cnc(-c3ccccc3)c(-c3cc(OC)c(OC)c(OC)c3)c2cc1OC,12.6µM,–,–,–,?
COc1ccc(N2CCN(C(=O)CC(C)S(=O)(=O)c3ccc4c(c3)NC(=O)CO4)CC2)cc1 (stereo not drawn),?,?,?,?,–
OC(c1ccc(F)c(F)c1)c1nc(-c2ccc3c(c2)OCO3)cs1 (stereo not drawn),·,–,–,–,–
COC(=O)c1cc2c(cc1NC(=O)c1c(C)nn(-c3ccc(C)cc3)c1-n1cccc1)OCO2,·,–,–,–,–
O=C(O)CN1C(=O)COc2ccc(S(=O)(=O)N3CCCCCC3)cc21,–,–,-61,·,·
CCCCc1oc2ccc(NS(C)(=O)=O)cc2c1C(=O)c1ccc(OCCCN(CCCC)CCCC)cc1,·,·,-82,·,·
CC(C)OP(=O)(OC(C)C)/C(C=O)=N\Nc1ccc([N+](=O)[O-])cc1,?,–,-91,·,·
Cc1cccc(-c2nc(CSCC(=O)N3CCN(c4ccccn4)CC3)c(C)o2)c1,11µM,16µM,-66,·,·
Cc1ccc(N2CC(C(=O)N3CCOCC3)CC2=O)cc1C (stereo not drawn),–,–,–,–,–
COc1ccc(CN2CC(=O)N(c3cc(Cl)ccc3OC)C2=S)cc1OC,11.2µM,?,–,·,·
CCCCN(CCCNC(=O)c1cc(Nc2ccc(OC)cc2)nc2ccccc12)Cc1ccccc1,·,–,-71,–,–
Cc1cc(C(=O)CSc2nnc(CCC(N)=O)n2C)c(C)n1C1CC1,–,–,–,–,–
CCc1ccc(-n2nnc(-c3nc(-c4cccs4)no3)c2N)cc1,·,–,–,–,–
CCc1cc(=O)oc2c3c(cc(OCC(=O)NCc4cccnc4)c12)OC(C)(C)CC3,?,–,–,–,–
COc1ccc(CCNC(=O)c2ccc(OCc3c(C)noc3C)cc2)cc1OC,?,?,–,·,·

# Screens (PubChem)
